26 compounds from PubChem BioAssay (EPA / NIEHS) can be followed below.

Several values for one entry are separate records, joined by “and”; a condition that tells them apart may be missing. Equal values may be shown once. The source holds several records for some structures; these can differ, active in one and inactive in another. Activity calls are given as the source filed them. The calls were made as follows: active = hit-call score of the fitted dose curve at least 0.9, where 1 is the maximum; inactive = score below 0.9.

Test system in the first test: not listed separately
The test is described as follows: ATG_PBREM_CIS: Attagene CIS-FACTORIAL HepG2 Assay for human Phenobarbital-responsive Enhancer Module (PBREM) (AID 2282955). Particulars: HepG2 PBREM cis-reporter, Attagene multiplexed transcription; actives raise or lower the signal. Put shortly:
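Fluorescence of labelled reporter cDNA fragments, resolved by capillary electrophoresis, gives mRNA induction in transfected HepG2 cells treated for 24 h; DMSO serves as negative control and baseline.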
As to `CCCCNC(=O)OCC#CI`, the AC50 (as a rule, the midpoint of the concentration-response curve, whichever way the signal moves) was 25.9 µM (active) and the outcome was inactive.
As for `CC(C)(C)c1ccc(CSc2cnn(C(C)(C)C)c(=O)c2Cl)cc1`, the AC50 is 0.527 µM (active).
In the case of `C=CCC1=C(C)C(OC(=O)C2C(C=C(C)C)C2(C)C)CC1=O` (configuration not stated), the result was inactive.
The same measure, in the same setting: the entry for `COC(=O)C=C(C)OP(=O)(OC)OC` is “inactive”.
Still for that read-out and setting: the entry for `CC(C)C1(C)N=C(c2nc3ccccc3cc2C(=O)O)NC1=O` (configuration not stated) is “inactive”.
As for `CCCN(CCC)c1c([N+](=O)[O-])cc(S(N)(=O)=O)cc1[N+](=O)[O-]`, the AC50 is 2.2 µM (active) and the outcome was inactive.
On to `CCc1nn(C)c(C(=O)NCc2ccc(C(C)(C)C)cc2)c1Cl`, for which the AC50 is 1.39 µM (active).
Take `OC(c1ccc(Cl)cc1)(c1cncnc1)c1ccccc1Cl` (configuration not stated): the result was inactive.

The target of another test is Paired box protein Pax-6 (Homo sapiens) (UniProt P26367). Put plainly: ATG_Pax6_CIS: Attagene CIS-FACTORIAL HepG2 Assay for human Paired Box 6 (PAX6) (AID 2282956). Particulars: HepG2 CIS-FACTORIAL PAX6 reporter transcription, RNA readout; actives raise or lower the signal. The procedure, abridged: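 HepG2 cells transiently transfected with multiplexed cis-promoter reporter units (endogenous TF activity) were dosed for 24 h. Reporter mRNA was quantified by RT-PCR, 6-FAM labeling, HpaI digestion and capillary electrophoresis; bidirectional fitting versus DMSO baseline.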
Chain of Paired box protein Pax-6 (Homo sapiens) (P26367 whole entry, looked up): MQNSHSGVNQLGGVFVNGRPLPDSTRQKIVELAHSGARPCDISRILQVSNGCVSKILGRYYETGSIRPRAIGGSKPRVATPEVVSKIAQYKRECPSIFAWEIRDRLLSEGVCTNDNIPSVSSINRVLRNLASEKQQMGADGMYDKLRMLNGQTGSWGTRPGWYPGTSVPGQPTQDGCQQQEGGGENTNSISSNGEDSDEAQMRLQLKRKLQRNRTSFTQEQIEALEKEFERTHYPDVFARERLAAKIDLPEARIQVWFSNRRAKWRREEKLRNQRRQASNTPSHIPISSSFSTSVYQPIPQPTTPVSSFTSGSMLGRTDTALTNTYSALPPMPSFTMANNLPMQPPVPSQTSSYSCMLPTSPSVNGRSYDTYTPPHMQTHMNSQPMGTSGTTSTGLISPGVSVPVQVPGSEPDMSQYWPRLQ
On to `COc1nc(NC(C)C)nc(NC(C)C)n1`, for which the outcome was inactive.
On to `Oc1ccccc1-c1ccccc1`, for which the AC50 is 57.7 µM (active) and the outcome was inactive.
Consider `COc1nc(C)nc(NC(=O)NS(=O)(=O)c2ccccc2Cl)n1`, for which the compound was called inactive.
On to `CCOC(=O)CC(SP(=S)(OC)OC)C(=O)OCC` (configuration not stated), for which the AC50 is 100 µM (active) and the result was inactive.
Regarding `CCCCC(CC)COC(=O)c1ccccc1C(=O)OCC(CC)CCCC` (configuration not stated), the compound was classed as inactive.
`COc1nc(C)nc(NC(=O)NS(=O)(=O)c2ccccc2CCC(F)(F)F)n1`: the call was inactive.
On the same count and under the same terms, the entry for `COc1ccc(C(c2ccc(OC)cc2)C(Cl)(Cl)Cl)cc1` is “inactive”; for `CNC(=S)S` it is “inactive”.
As for `COP(=S)(OC)Oc1nc(Cl)c(Cl)cc1Cl`, the outcome was inactive.
As to `COC(=O)N(OC)c1ccccc1COc1ccn(-c2ccc(Cl)cc2)n1`, the outcome was inactive.
In the case of `N#Cc1nn(-c2c(Cl)cc(C(F)(F)F)cc2Cl)c(N)c1S(=O)C(F)(F)F` (configuration not stated), the AC50 was 48.4 µM (active) and the call was inactive.
As to `C=CCC1=C(C)[C@@H](OC(=O)[C@@H]2[C@@H](C=C(C)C)C2(C)C)CC1=O`, the result was inactive.
The same measure, in the same setting: the value for `CCCC1COC(Cn2cncn2)(c2ccc(Cl)cc2Cl)O1` (configuration not stated) was “inactive”; that for `CO/C=C(/C(=O)OC)c1ccccc1Oc1cc(Oc2ccccc2C#N)ncn1` was “inactive”.
Consider `CON(C)C(=O)Nc1ccc(Cl)c(Cl)c1`, for which the outcome was inactive.
Still for that read-out and setting: the entry for `CCCCNC(=O)n1c(NC(=O)OC)nc2ccccc21` is “inactive”; for `CCCCOC(=O)c1ccccc1C(=O)OCCCC` it is “inactive”; for `COC(=O)c1ccccc1C(=O)OC` it is “inactive”.
Consider `CCCCNC(=O)OCC#CI`, for which the AC50 was 32.7 µM (active) and the result was inactive.
Consider `CC(C)(C)c1ccc(CSc2cnn(C(C)(C)C)c(=O)c2Cl)cc1`, for which the compound was classed as inactive.
In the case of `C=CCC1=C(C)C(OC(=O)C2C(C=C(C)C)C2(C)C)CC1=O` (configuration not stated), the AC50 was 64.5 µM (active) [middle of 4 runs] and the call was inactive.
For `COC(=O)C=C(C)OP(=O)(OC)OC`, the result was inactive.
On the same count and under the same terms, the entry for `CC(C)C1(C)N=C(c2nc3ccccc3cc2C(=O)O)NC1=O` (configuration not stated) is “inactive”; for `CCCN(CCC)c1c([N+](=O)[O-])cc(S(N)(=O)=O)cc1[N+](=O)[O-]` it is “inactive”; for `CCc1nn(C)c(C(=O)NCc2ccc(C(C)(C)C)cc2)c1Cl` it is “inactive”.
Still for that read-out and setting: the entry for `OC(c1ccc(Cl)cc1)(c1cncnc1)c1ccccc1Cl` (configuration not stated) is “inactive”.

Test system in a further test: not listed separately
The test is described as follows: ATG_PXRE_CIS: Attagene CIS-FACTORIAL HepG2 Assay for human Pregnane X Receptor Element (PXRE) (AID 2282957). Particulars: HepG2 Attagene CIS-FACTORIAL PXRE reporter, mRNA; actives raise or lower the signal. The procedure, abridged:
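Transfect HepG2 with MRTUs (cis promoter elements); dose chemical, incubate 24 h; isolate RNA, RT with oligo(dT), PCR, 6-FAM label, HpaI cut, CE. Gain/loss fit vs DMSO.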
As for `COc1nc(NC(C)C)nc(NC(C)C)n1`, the AC50 was 18.6 µM (active) and the compound was called inactive.
As for `Oc1ccccc1-c1ccccc1`, the half-maximal activity concentration (AC50) is 13.5 µM (active) and 3.11 µM (active).
Consider `COc1nc(C)nc(NC(=O)NS(=O)(=O)c2ccccc2Cl)n1`, for which the half-maximal activity concentration (AC50) is 31.3 µM (active) and the compound was classed as inactive.
Consider `CCOC(=O)CC(SP(=S)(OC)OC)C(=O)OCC` (configuration not stated), for which the AC50 is 2.27 µM (active) and 12.2 µM (active).
On the same count and under the same terms, the figure for `CCCCC(CC)COC(=O)c1ccccc1C(=O)OCC(CC)CCCC` (configuration not stated) is 9.84 µM (active).
The same measure, in the same setting: the value for `COc1nc(C)nc(NC(=O)NS(=O)(=O)c2ccccc2CCC(F)(F)F)n1` was 18.9 µM (active) and 50 µM (active) and 33.4 µM (active).
As to `COc1ccc(C(c2ccc(OC)cc2)C(Cl)(Cl)Cl)cc1`, the AC50 was 4.17 µM (active) [middle of 4 runs] and the outcome was inactive.
Take `CNC(=S)S`: the AC50 is 80 µM (active) and the result was inactive.
As to `COP(=S)(OC)Oc1nc(Cl)c(Cl)cc1Cl`, the half-maximal activity concentration (AC50) was 13.7 µM (active).
Still for that read-out and setting: the figure for `COC(=O)N(OC)c1ccccc1COc1ccn(-c2ccc(Cl)cc2)n1` is 1.28 µM (active); for `N#Cc1nn(-c2c(Cl)cc(C(F)(F)F)cc2Cl)c(N)c1S(=O)C(F)(F)F` (configuration not stated) it is 2.37 µM (active) and 44.9 µM (active); for `C=CCC1=C(C)[C@@H](OC(=O)[C@@H]2[C@@H](C=C(C)C)C2(C)C)CC1=O` it is 0.965 µM (active).
Consider `CCCC1COC(Cn2cncn2)(c2ccc(Cl)cc2Cl)O1` (configuration not stated), for which the AC50 is 4.09 µM (active) and 85 µM (active).
On the same count and under the same terms, the figure for `CO/C=C(/C(=O)OC)c1ccccc1Oc1cc(Oc2ccccc2C#N)ncn1` is 526 nM (active) [middle of 6 runs].
Still for that read-out and setting: the figure for `CON(C)C(=O)Nc1ccc(Cl)c(Cl)c1` is 26.7 µM (active) [middle of 4 runs].
As to `CCCCNC(=O)n1c(NC(=O)OC)nc2ccccc21`, the result was inactive.
Regarding `CCCCOC(=O)c1ccccc1C(=O)OCCCC`, the AC50 was 27.4 µM (active) [middle of 5 runs].
Same read-out and setting: the value for `COC(=O)c1ccccc1C(=O)OC` was 32.8 µM (active).
As for `CCCCNC(=O)OCC#CI`, the AC50 is 48.6 µM (active) and 1.56 µM (active) and 1.73 µM (active).
Take `CC(C)(C)c1ccc(CSc2cnn(C(C)(C)C)c(=O)c2Cl)cc1`: the AC50 was 2.14 µM (active).
`C=CCC1=C(C)C(OC(=O)C2C(C=C(C)C)C2(C)C)CC1=O` (configuration not stated): the AC50 was 566 nM (active) [middle of 6 runs].
For the compound `COC(=O)C=C(C)OP(=O)(OC)OC`, the outcome was inactive.
As to `CC(C)C1(C)N=C(c2nc3ccccc3cc2C(=O)O)NC1=O` (configuration not stated), the AC50 was 11.1 µM (active).
Still for that read-out and setting: the figure for `CCCN(CCC)c1c([N+](=O)[O-])cc(S(N)(=O)=O)cc1[N+](=O)[O-]` is 302 nM (active) and 134 nM (active) and 567 nM (active); for `CCc1nn(C)c(C(=O)NCc2ccc(C(C)(C)C)cc2)c1Cl` it is 3.17 µM (active).
With `OC(c1ccc(Cl)cc1)(c1cncnc1)c1ccccc1Cl` (configuration not stated), the AC50 was 2.17 µM (active) and the call was inactive.
